Bioassay records: PubChem, National Center for Advancing Translational Sciences (NCATS)
TGFb inhibitor = TGF-b pathway inhibition; 1.2% of 410,000 active; Potency, µM (top dose mostly 46.1 µM), usual class: inhibitors; AID 588855; HepG2 CAGA-GFP TGF-b/SMAD3 reporter, GFP fluorescence, 18 h; TGF-beta stimulated, 500 pg/mL final; also: nearly all actives have a fitted effect of over 65% in size
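TGF-beta reporter screen: HEPG2 CAGA-GFP, 1% FBS, 500 pg/mL TGF-beta final, 18 h; per-cell GFP summed per well; curves fitted and categorized by class.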
TDP1 inh = TDP1 (human) enzyme inhibition. AID 485290. recombinant TDP1, AlphaScreen DNA substrate cleavage. Potency, µM (doses to about 130 µM), actives largely listed as inhibitors. 0.28% of 350,000 active; also: nearly all actives have a fitted effect of over 40% in size
Target sequence (Q9NUW8 whole entry, looked up): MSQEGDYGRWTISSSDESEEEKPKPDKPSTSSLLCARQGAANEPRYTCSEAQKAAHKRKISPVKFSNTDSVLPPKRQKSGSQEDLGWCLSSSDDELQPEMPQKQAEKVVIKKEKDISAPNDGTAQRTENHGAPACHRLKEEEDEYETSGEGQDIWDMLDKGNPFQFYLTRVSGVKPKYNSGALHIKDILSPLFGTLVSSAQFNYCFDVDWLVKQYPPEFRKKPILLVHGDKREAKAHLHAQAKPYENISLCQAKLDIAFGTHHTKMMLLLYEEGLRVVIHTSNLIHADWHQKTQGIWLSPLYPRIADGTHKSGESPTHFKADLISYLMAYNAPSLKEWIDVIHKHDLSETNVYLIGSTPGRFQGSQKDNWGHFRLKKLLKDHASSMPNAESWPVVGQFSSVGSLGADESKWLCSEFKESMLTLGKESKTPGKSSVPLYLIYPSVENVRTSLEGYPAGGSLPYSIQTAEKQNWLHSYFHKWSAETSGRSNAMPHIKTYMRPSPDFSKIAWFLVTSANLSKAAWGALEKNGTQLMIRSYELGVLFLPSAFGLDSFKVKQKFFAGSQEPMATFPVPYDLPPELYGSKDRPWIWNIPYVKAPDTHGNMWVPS
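Steps: enzyme plus compound, 15 min RT; add biotin/phosphotyrosine-FITC oligonucleotide (15 nM final), react 5 min; add donor/acceptor beads (10 ug/ml final), 10 min; read AlphaScreen. Tdp1 at 1 nM final.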
DT40 TDP1 CPT = growth inhibition of DT40 Tdp1-/-;hTDP1 cells with camptothecin (screen for TDP1 inhibitors) | chicken DT40 Tdp1-/-;hTDP1 cells + 20 nM CPT, ATP luminescence, 48 h | Potency, µM (doses to about 46.2 µM), actives largely listed as inhibitors | 12% of 420,000 active; also: nearly all actives have a fitted effect of over 55% in size
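Chicken DT40 Tdp1-/- cells stably complemented with human TDP1 were seeded at 400 cells/well in medium containing 20 nM camptothecin, exposed to pin-transferred compounds, and grown at 37 °C for at least 48 hr. Viability was read as ATP luminescence.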
IL1B secr inh = inhibitors of inflammasome signaling (IL-1 beta secretion); AID 743279; activity change, % at 57.5 µM; THP-1 LPS/ATP IL-1B secretion, AlphaLISA, 16 h; active compounds read low; 4.7% of 360,000 active; in the data active = activity change below about -50%; inconclusive = mostly about -30% to -49%
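THP-1 cells pretreated 1 hr with compounds (up to 57.5 uM final), then stimulated with LPS (250 ng/mL final) plus ATP (1.25 mM final); secreted IL-1B measured by AlphaLISA after 16 hr, decreased signal indicating inhibition.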
TDP1 cell noCPT = qHTS for Inhibitors of human tyrosyl-DNA phosphodiesterase 1 (TDP1): qHTS in cells in absence of CPT; DT40 Tdp1-/- hTDP1 cells, no CPT, ATP luminescence, 48 h; Potency, µM (titrated, usually from 46.2 µM), usual class: inhibitors; 15% of 420,000 active; AID 686978, 2013; also: nearly all actives have a fitted effect of over 55% in size
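Growth kinetics read by CellTiter-Glo luminescence after ≥48 hr at 37 °C. Cells: DT40 Tdp1-/- stably carrying human TDP1, 400 per well, compound exposure in the absence of CPT (DMSO vehicle).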
HepG2 tox = kills HepG2 cells in TGF-b inhibitor counter-screen; Potency, µM (top dose mostly 46.1 µM), usual class: cytotoxic; AID 588856; HepG2 CAGA-GFP viability, ATP luminescence, 18 h; 0.76% of 410,000 active
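CellTiter-Glo luminescence gave cytotoxicity after 18 hours at 37 degrees C. The cells were HepG2 CAGA-GFP in 1% FBS DMEM, stimulated with 500 pg/mL TGF-beta after compound addition. %Activity was normalised to no-cell wells (complete cell-killing) and DMSO (no toxicity), and curves were fitted and classified.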
A number is an active result. Most compounds without a hit are left out; they make up all but 18% or so of the library. Unless noted, calls follow the shape of the dose curve; as a rule, active = well fitted curve in the direction sought with a large enough effect; inconclusive = small, poorly fitted or top-dose-only effect, or another doubt; inactive = no such curve, though single readings can be large; an effect the other way counts as inactive or inconclusive.

`CC1CCCCN1C(=O)CSc1nnc2c(n1)[nH]c1ccccc12` (stereo not drawn) gave TGFb inhibitor inactive, DT40 TDP1 CPT inactive, IL1B secr inh inactive, TDP1 cell noCPT inactive and HepG2 tox inactive.
`CNC(=O)c1ccsc1NC(=O)c1sc2ccccc2c1Cl` gave TGFb inhibitor inactive, TDP1 inh inactive, DT40 TDP1 CPT 13µM, IL1B secr inh inactive, TDP1 cell noCPT inconclusive and HepG2 tox inactive.
Screening Cc1ccc(C2(c3noc(CN(C)Cc4ccccn4)n3)CCCC2)cc1 returned TGFb inhibitor inactive, TDP1 inh inactive, DT40 TDP1 CPT inconclusive, IL1B secr inh inactive, TDP1 cell noCPT 16µM and HepG2 tox inactive.
Screening C[N+](C)(C)CCCCCC(=O)/C=N/O returned TGFb inhibitor inactive, TDP1 inh inactive, DT40 TDP1 CPT inactive, IL1B secr inh inactive, TDP1 cell noCPT inactive and HepG2 tox inactive.
O=C(N/N=C/c1ccc2c(c1)OCO2)c1ccc2ccccc2n1 was read as TGFb inhibitor inconclusive, TDP1 inh inactive, DT40 TDP1 CPT inactive, IL1B secr inh inactive, TDP1 cell noCPT inactive and HepG2 tox inactive.
Screening CCOC(=O)Nc1ccc(NC(=O)c2ccccc2F)cc1 returned TGFb inhibitor inactive, TDP1 inh inactive, DT40 TDP1 CPT inactive, IL1B secr inh inactive, TDP1 cell noCPT inactive and HepG2 tox inactive.
For COc1ccccc1N1CCN(C(=O)c2onc(C)c2Cl)CC1 the results were TGFb inhibitor inactive, DT40 TDP1 CPT inconclusive, IL1B secr inh inactive, TDP1 cell noCPT inconclusive and HepG2 tox inactive.
N/C(=N\OC(=O)CCCc1ccccc1)c1ccccc1 was read as TGFb inhibitor inactive, TDP1 inh 56µM, DT40 TDP1 CPT inactive, IL1B secr inh inactive, TDP1 cell noCPT inactive and HepG2 tox inactive.
`CN(C)c1ccc(/C=C/c2ccnc3c2ccc2ccccc23)cc1` gave TGFb inhibitor inactive, DT40 TDP1 CPT inconclusive, TDP1 cell noCPT inconclusive and HepG2 tox inactive.
Cc1ccc(-c2nc(CSCC(=O)N3CCCC3)c(C)o2)cc1 was read as TGFb inhibitor inactive, TDP1 inh inactive, DT40 TDP1 CPT inactive, IL1B secr inh inactive, TDP1 cell noCPT inactive and HepG2 tox inactive.
CCOc1ncccc1C(=O)OCC(=O)Nc1cc(S(=O)(=O)N2CCOCC2)ccc1Cl was read as TGFb inhibitor inactive, TDP1 inh inactive, DT40 TDP1 CPT inactive, IL1B secr inh inactive, TDP1 cell noCPT inactive and HepG2 tox inactive.
`C=CCc1ccccc1OCCSc1nc(-c2ccc(C(C)(C)C)cc2)nc2cc(=O)[nH]n12` gave TGFb inhibitor inconclusive, TDP1 inh inactive, DT40 TDP1 CPT 23µM, TDP1 cell noCPT inconclusive and HepG2 tox inactive.
Screening Cc1ccc(-c2nn(C(C)(C)C)c3ncnc(NS(=O)(=O)c4ccc([N+](=O)[O-])cc4)c23)cc1 returned TGFb inhibitor inconclusive, TDP1 inh inactive, DT40 TDP1 CPT 21µM, IL1B secr inh inactive, TDP1 cell noCPT 18µM and HepG2 tox inactive.
Screening CCCCN1C(=O)c2[nH]nc(-c3ccccc3O)c2C1c1ccc(OCc2ccccc2)c(OC)c1 (stereo not drawn) returned TGFb inhibitor inconclusive, TDP1 inh inactive, DT40 TDP1 CPT inconclusive, TDP1 cell noCPT 21µM and HepG2 tox inactive.
